Shown are actives, neighbours in structure and some others; about 5.2% of the full set was active somewhere.
Vif imaging: HIV Vif inhibition | HEK293T cells, Vif self-association by quenched fluorescence, imaging, 24 h | actives 0.35% (n = 340,000) | AID 602346 | inhibition, % at 7.49 µM; in the data active = inhibition above about 50%, passing the limit was not always enough
SMARCA2 act: SMARCA2 function activation, primary screen | MG213 cells, MMTV-luciferase reporter, dexamethasone, overnight | activation, % at 9.1 µM | actives 1% (n = 370,000) | AID 652017; in the data active = activation above about 7.8%
SKN-1 block: C. elegans SKN-1 inhibition. C. elegans VP596 Pgst-4::GFP/RFP ratio, acrylamide-induced, 24 h. inhibition, % at 21.8 µM. actives 0.49% (n = 360,000). AID 624304;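 active = interference check ratio from 0.5 to 1.5 plus GFP to RFP signal ratio inhibition reaching or exceeding a fixed threshold, cut at about 30% in these data, passing the limit was not always enough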
NadD block: NadD (S. aureus) enzyme inhibition; purified NadD enzyme, colorimetric absorbance read-out; inhibition, % at 20 µM; actives 0.78% (n = 360,000); in the data active = inhibition above about 26%
NR3A LBD binder: modulates the human NR3A ligand-binding domain; Tm shift relative to glycine control, % at 25 µM; NR3A LBD differential scanning fluorimetry, Tm shift; 0% = protein alone, 100% = glycine-bound protein; actives 2.5% (n = 340,000);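 active = melting temperature shift of at least 10% of the positive control shift, at one fixed dose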
esBAF inh: SWI/SNF esBAF complex inhibition; mouse ES cells, Bmi1-luciferase knock-in reporter, 24 h; 100% = twice the neutral-well signal; reporter increase, % at 12.5 µM; actives 2% (n = 350,000); AID 602393; in the data active = activation above about 40%;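 note: a rise in the Bmi1 reporter signal indicates esBAF inhibition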
A number is an active result; . = inactive; / = no result given; ! = repeats disagree.

SMILES	Vif imaging	SMARCA2 act	SKN-1 block	NadD block	NR3A LBD binder	esBAF inh
COC(=O)c1c(NC(=O)CSc2nnc(CNc3ccc(Cl)cc3)o2)sc(C)c1C	72	.	.	.	.	.
Cc1ccc(NC(=O)Cn2c(O)c(N=NC(=O)c3cc4ccccc4cc3O)c3ccccc32)cc1	.	.	.	46	.	/
CCOc1ccc2c(c1)C(=O)c1cc(OCC(=O)O)ccc1-2	.	.	.	.	.	.
Cc1ccc(-n2nc3c(c2NC(=O)c2cccs2)CS(=O)(=O)C3)cc1C	.	.	.	.	.	.
COc1cccc(C(=O)COc2ccc3c(C)cc(=O)oc3c2)c1	.	.	.	.	.	.
Brc1cc2c(cc1C1Nc3ccccc3C3C=CCC31)OCO2 (stereo not given)	.	.	.	.	.	/
Cn1c(NCc2ccco2)nc2c1c(=O)n(Cc1ccc(Cl)cc1)c(=O)n2C	.	.	.	.	15	.
Oc1c(C(Nc2nc3ccccc3s2)c2ccco2)ccc2cccnc12 (stereo not given)	.	.	.	34.6	.	.
COc1cc(C(=O)COC(=O)C2CCN(c3ccc(C(F)(F)F)cn3)CC2)ccc1OC(F)F	.	.	.	.	11	.
CCC(C)C(=O)N1CCc2cc(-c3csc(N)n3)ccc21 (stereo not given)	.	.	.	.	.	53
CCOc1ccc(-n2c(COc3ccccc3)nnc2SCC(N)=O)cc1	.	.	.	.	.	.
CC(C)=CCc1c([C@@H]2CCc3ccc(O)cc3O2)cc2c(c1O)OC(C)(C)C=C2	.	/	.	.	.	.
CC1CN(C(=O)CSc2nc(-c3ccc(F)cc3)cs2)CC(C)O1 (stereo not given)	.	.	.	.	.	.
O=C(COC(=O)c1ccc(Cl)c(S(=O)(=O)NCc2ccccc2)c1)NC1CC1	77	.	.	.	.	.
CCOC(=O)N1CCN(C(=O)c2cnn3c(C(F)F)cc(-c4ccc(C)cc4)nc23)CC1	.	.	.	.	.	.
COCC(=O)Nc1ccc2c(c1)C(=O)N(C)C[C@@H](OC)[C@H](C)CN(C(=O)c1cnccn1)[C@@H](C)CO2	/	/	/	/	/	.
CCCC(=O)N1CCN(c2ccc(NC(=O)c3cc4ccccc4o3)cc2)CC1	/	.	48	.	.	.
C[C@H](CO)N1C[C@H](C)[C@H](CN(C)S(=O)(=O)c2ccc(Cl)cc2)Oc2ccc(NC(=O)Nc3cccc4ccccc34)cc2C1=O	/	/	/	/	/	.
CNc1cncc(-c2ccoc2)n1	.	.	.	.	/	.
CCOc1ccc(NC(=O)CC2C(=O)N(c3ccc(OC)c(Cl)c3)C(=S)N2C2CC2)cc1 (stereo not given)	.	.	.	.	24.6	.
CCCC(=O)Nc1ccc(-c2nc3cc(C)ccc3o2)cc1	.	.	.	.	14	/
COc1ccc(Cc2nc3ccc(C(=O)NCCn4cccn4)cc3o2)cc1	.	.	.	.	.	.
Cc1cc(S(=O)(=O)N2CCOCC2)ccc1OCC(=O)N1CCCCC1	.	.	.	.	.	.
O=S(=O)(N[C@@H]1CC[C@@H](CCn2cc(-c3cccc(F)c3)nn2)O[C@@H]1CO)c1ccccc1	/	/	/	/	/	.
CC(CC(=O)Nc1ccc2c(c1)OCCO2)c1ccccc1 (stereo not given)	.	.	.	.	.	55
SMILES	Vif imaging	SMARCA2 act	SKN-1 block	NadD block	NR3A LBD binder	esBAF inh
CC(=O)c1c(C)[nH]c(C(=O)OCC(=O)C(C)(C)C)c1C	.	.	.	.	.	/
Cc1cc(OCC(=O)NC2CCCCC2)ccc1Cl	.	.	.	.	.	/
CCCc1nc2c3ccccc3ccn2c1Cc1cccc(F)c1	/	.	.	.	/	46
CC=Cc1ccc2n(c1=O)C[C@@H]1[C@@H](CO)[C@H](C(=O)N[C@@H](C)c3ccccc3)N(C)[C@H]21 (mixture of isomers)	/	/	/	/	/	.
COc1ccc(-c2coc3cc(O[C@@H]4O[C@H](CO)[C@@H](O)[C@H](O)[C@H]4O)ccc3c2=O)cc1	.	.	.	.	.	64
O=C(Nc1cc(C(F)(F)F)ccc1Cl)C(NCc1ccccc1)c1ccccc1 (stereo not given)	.	.	.	.	18	/
O=C(CS(=O)(=O)c1c[nH]c2ccccc12)Nc1ccc(F)cc1	.	.	.	.	13	.
O=C(C[C@H]1CC[C@@H]2[C@H](COC[C@@H](O)CN2Cc2cc(F)cc(F)c2)O1)NCc1cccc(F)c1	/	/	/	/	/	.
CCCCC1=CC2=C(c3ccco3)C(=O)C(C)(OC(=O)c3ccc(OC)cc3)C(=O)C2=CN1Cc1ccco1 (stereo not given)	.	/	.	36.6	.	.
O=C(Nc1nc2ccccc2s1)c1c(F)cccc1Cl	.	.	.	.	.	51.9
COc1ccc(S(=O)(=O)N2CCCCCC2)cc1N(C)S(=O)(=O)c1ccccc1	.	.	.	.	12	/
O=c1c(-c2ccc(Br)cc2)coc2c(CN3CCOCC3)c(O)ccc12	.	.	35	.	.	.
Nc1cc2c(cc1C(=O)c1ccccc1)OCCO2	.	.	.	.	.	.
C/C(=N/OCO/N=C(/C)c1ccc(F)cc1)c1ccc(F)cc1	.	.	.	.	.	/
CO[C@H]1CN(C)C(=O)c2ccc(NC(=O)Cc3ccccc3)cc2OC[C@@H](C)N(CC2CC2)C[C@H]1C	/	/	/	/	/	.
COC(=O)C[C@@H]1CC[C@@H]2[C@@H](COc3ccc(NC(=O)c4ccccc4)cc3C(=O)N2C)O1	/	/	/	/	/	.
O=[N+]([O-])c1cc(-c2csc(NCCc3nc4cc(C(F)(F)F)ccc4n3CCCO)n2)ccc1Cl	.	.	.	.	17.4	.
CC(C)CC#Cc1ccc2c(c1)O[C@@H](CN(C)C(=O)c1cnccn1)[C@@H](C)CN([C@@H](C)CO)S2(=O)=O	/	/	/	/	/	.
Cc1ccccc1S(=O)(=O)N1[C@H](CO)[C@@H](c2ccc(-c3ccc(F)cc3)cc2)[C@@H]1C#N	/	/	/	/	/	.
CC=Cc1ccc2n(c1=O)C[C@@H]1[C@@H](CO)[C@H](C(=O)Nc3ccc(-c4ccccc4)cc3)N(C(C)=O)[C@H]21 (mixture of isomers)	/	/	/	/	/	.
COc1ccc(NC(=O)Nc2ccc3c(c2)C(=O)N([C@H](C)CO)C[C@H](C)[C@H](CN(C)C(=O)NC(C)C)OCCCC[C@@H](C)O3)cc1	/	/	/	/	/	.
COc1cc(/C=N/n2cnnc2)ccc1OCc1ccc(C)cc1	.	.	.	.	.	57
O=C1C2C3C=CC(CC3)C2C(=O)N1/N=C/c1c[nH]c2ccccc12 (stereo not given)	.	.	.	.	.	61
O=c1cc(COc2ccc(Cl)c(Cl)c2)nc2sccn12	/	.	.	.	.	45
O=C(Cn1c(C(F)(F)F)nc2ccccc21)N=Nc1c(O)[nH]c2ccc(Br)cc12	.	.	.	.	10	.
SMILES	Vif imaging	SMARCA2 act	SKN-1 block	NadD block	NR3A LBD binder	esBAF inh
CCOc1ccc(NC(=S)NN2C(C)CCCC2C)cc1 (stereo not given)	.	.	.	.	11.5	/
Cc1cc(SCC(=O)N/N=C/c2ccc(O)cc2O)nc2ccccc12	.	.	.	.	26	.
COc1cccc(-c2cn(CC[C@@H]3CC[C@H](NC(=O)CN(C)C)[C@H](CO)O3)nn2)c1	/	/	/	/	/	.
CC(C)c1ccc(OCC(=O)N2CCCCCC2)c(Br)c1	.	.	.	.	.	51.3
CC(C)OC(=O)NCCOC(=O)Nc1ccc(Cl)cc1	.	.	.	.	25	/
CCOc1ccccc1NC(=O)Cn1c(=O)oc2cc(Cl)ccc21	/	.	35.1	.	.	.
C[C@H]1CN([C@@H](C)CO)C(=O)c2cccc(NS(=O)(=O)c3ccccc3)c2O[C@@H]1CN(C)CC1CCCCC1	/	/	/	/	/	.
